MCF10A rerep: induces DNA re-replication in MCF 10a normal breast cells | MCF 10A DNA re-replication, Hoechst nuclear intensity, 48 h | Potency, µM (titrated, usually from 46.1 µM), inactives show top-dose activity, positive = re-replication, hits mostly activators | 2.9% of 350,000 active | AID 624296; further: potency means the concentration at half of the fitted maximal effect; % of control where 0% means no effect; nearly all actives have a fitted effect of over 50% in size
SW480 rerep: inducers of DNA re-replication in SW480 colon cancer cells | SW480 DNA re-replication, Hoechst DNA content imaging, 48 h | Potency, µM (top dose mostly 46.1 µM), for the others: at the highest dose re-replication activation, actives largely listed as activators | 1.8% of 340,000 active | AID 624297; further: potency means the concentration at half of the fitted maximal effect; % of control where 0% means no effect; nearly all actives have a fitted effect of over 55% in size
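Readout is total intensity of Hoechst-stained nuclei, excited at 405 nm and collected at 500-530 nm. Compound treatment lasted 48 hr at 37 C in 5% CO2 before staining.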
IL-1B inflam inh: blocks inflammasome-driven IL-1 beta release; THP-1 LPS/ATP IL-1B secretion, AlphaLISA, 16 h; hits give low values; activity change, % at 57.5 µM; 4.7% of 360,000 active; AID 743279; in the data active means activity change below about -50%; inconclusive means mostly about -30% to -49%; further: on the % scale 0 is the no-effect control and ±100 the full control effect
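THP-1 cells pretreated 1 hr with compounds (up to 57.5 uM final), then stimulated with LPS (250 ng/mL final) plus ATP (1.25 mM final); secreted IL-1B measured by AlphaLISA after 16 hr, decreased signal indicating inhibition.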
BCR signal inh: inhibitors of chronic active B-cell receptor signaling. AID 493014. ABC-DLBCL IkBa-CBG/CBR reporter, luminescence ratio, 4 h. Potency, µM (highest dose often 46.1 µM), for inactives: top-dose activity change, negative = inhibition, actives largely listed as inhibitors. 0.05% of 340,000 active; active means well fitted inhibition curve with a large enough effect in the signal ratio, with a control signal flat, not every such curve was filed as active; inconclusive means small, poorly fitted or top-dose-only effect, or effect the other way, or a change in a side signal; the % refers to the signal ratio;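 further: potency means the concentration at half of the fitted maximal effect; plate controls were basal doxycycline-induced cells for no effect and cells given 10 µM MG132 for full effect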
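Doxycycline induced both beetle luciferases in TMD8 lymphoma cells; IKK-driven degradation limits the IkappaBalpha-fused green signal, while red luminescence normalises for cell number and nonspecific effects. Compounds tested up to 46 uM, 4 hrs.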
DT40 TDP1 no CPT: qHTS for Inhibitors of human tyrosyl-DNA phosphodiesterase 1 (TDP1): qHTS in cells in absence of CPT. 15% of 420,000 active. AID 686978, 2013. DT40 Tdp1-/- hTDP1 cells, no CPT, ATP luminescence, 48 h. Potency, µM (highest dose often 46.2 µM), without a hit: top-dose activity change, negative = growth inhibition, most hits filed as inhibitors; further: potency means the concentration at half of the fitted maximal effect; on the % scale 0 is the no-effect control and ±100 the full control effect; nearly all actives have a fitted effect of over 55% in size
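Growth kinetics read by CellTiter-Glo luminescence after ≥48 hr at 37 °C. Cells: DT40 Tdp1-/- stably carrying human TDP1, 400 per well, compound exposure in the absence of CPT (DMSO vehicle).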
DT40 TDP1 CPT: growth inhibition of DT40 Tdp1-/-;hTDP1 cells with camptothecin (screen for TDP1 inhibitors); chicken DT40 Tdp1-/-;hTDP1 cells + 20 nM CPT, ATP luminescence, 48 h; Potency, µM (top dose mostly 46.2 µM), for the others: at the top dose activity change, negative = growth inhibition, actives largely listed as inhibitors; 12% of 420,000 active; AID 686979; further: potency means the concentration at half of the fitted maximal effect; on the % scale 0 is the no-effect control and ±100 the full control effect; nearly all actives have a fitted effect of over 55% in size
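Chicken DT40 Tdp1-/- cells stably complemented with human TDP1 were seeded at 400 cells/well in medium containing 20 nM camptothecin, exposed to pin-transferred compounds, and grown at 37 °C for at least 48 hr. Viability was read as ATP luminescence.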
An asterisk follows results filed as active; ? = inconclusive; / = no result shown; [ ] = another dose, or the depositor's remark. Sampled rows, rich in hits. Any-hit rate of the full collection: about 19%. Unless noted, the call rests on the fitted dose curve; in most records, active means well fitted curve in the direction sought with a large enough effect; inconclusive means small, poorly fitted or top-dose-only effect, or another doubt; inactive means no such curve, though single readings can be large; an effect the other way counts as inactive or inconclusive.

SMILES | MCF10A rerep | SW480 rerep | IL-1B inflam inh | BCR signal inh | DT40 TDP1 no CPT | DT40 TDP1 CPT
Cn1c(=O)c2c(nc(NCCO)n2CCc2ccccc2)n(C)c1=O | -4% | -16% | -5 | 3% | 12µM* | 16µM*
Cc1ccc(N2CC(C(=O)N3CCOCC3)CC2=O)cc1Cl (configuration not stated) | 2% | 3% | 3 | 8% | 12% | -3%
Cc1ccc(C(=O)N(Cc2ccco2)Cc2sccc2C)cc1 | / | / | / | / | 23µM* | 21µM*
Cc1cc(OCC(=O)OCC(=O)NCCN2C(=O)CSC2=O)ccc1Cl | -6% | 0% | 3 | 2% | 0% | 4%
O=C(N/N=C/c1ccc(O)cc1)c1cc(-c2ccc3c(c2)OCO3)n[nH]1 | ? | 1% | ? | ? | -27% | -26%
COc1cc(SC)ccc1C(=O)Nc1ccc(Br)cn1 | ? | -2% | -10 | ? | 13µM* | ?
COc1ccc(C(c2nnnn2CC2CCCO2)N2CCC(C(N)=O)CC2)cc1 (configuration not stated) | -10% | -4% | 10 | 6% | -23% | 0%
Cc1cc(-c2csc(NC(=O)c3cc4ccccc4o3)n2)c(C)n1C | 7% | -1% | -7 | ? | ? | ?
COc1cccc(Nc2nc(C)cc(C)c2C(N)=O)c1 | -3% | 0% | -1 | 1% | -5% | -9%
CCc1ccc(C(c2ccccc2)c2c[nH]c3ccc(C)cc23)s1 (configuration not stated) | / | / | / | / | 16µM* | ?
O=C(OCC(=O)c1ccc(Cl)s1)c1ccc(CO)cc1 | -3% | 2% | -9 | 0% | 0% | -2%
CCNC(=O)C[C@@H]1CC[C@@H]2NC[C@@H](O)COC[C@H]2O1 | / | / | 9 | / | -1% | -3%
O=[N+]([O-])c1cccc(/C=N/n2c(C3CCCCC3)n[nH]c2=S)c1 | 3% | 3% | 5 | 5% | 16µM* | ?
Cc1ccc(Cn2ccn(CC(=O)Nc3ccccc3C(F)(F)F)c(=O)c2=O)cc1 | / | / | / | / | -2% | 0%
O=C(CSc1cccc2cccnc12)N/N=C/c1ccc(F)cc1 | 6% | 0% | -15 | -1% | -16% | -8%
CCC(=O)C1=C(c2cccc([N+](=O)[O-])c2)N(C(=O)CC)n2c(nnc2-c2ccccc2)S1 | / | / | / | 2% | 3.3µM* | 4.1µM*
COc1ccc([N+](=O)[O-])cc1/C=N/Nc1nc(N2CCCCC2)nc(N2CCCCC2)n1 | 3% | 1% | 20 | 4% | ? | ?
CCN1C=CC(=C2C(=O)c3ccccc3C2=O)C=C1 | 5% | -6% | ? | ? | 15µM* | 16µM*
Cc1csc2c(N3CCN(S(=O)(=O)c4ccc(Cl)cc4)CC3)ncnc12 | 0% | -11% | 4 | 11% | 23µM* | -21%
CCN(CC1COc2ccccc2O1)S(=O)(=O)c1ccc(C)cc1 (configuration not stated) | 22% | 15% | -1 | -5% | ? | ?
COCC(=O)N(c1ccccc1)C(C)C(=O)OC (configuration not stated) | 15% | -70% | 9 | 2% | -19% | -4%
COC(=O)/C=C1\S/C(=N\N=C\CC(=O)OC)NC1=O | -3% | ? | 4 | 10% | 5.2µM* | 3.7µM*
COc1ccccc1CNC(=O)C1CCC(CNS(=O)(=O)c2ccc3c(c2)CCCC(=O)N3)CC1 (configuration not stated) | / | / | / | / | -28% | -21%
CC1CCN(CC(=O)Nc2ccccc2C(=O)c2ccccc2)CC1 | 21% | -13% | 21 | 6% | 15µM* | 21µM*
COc1ccc([C@@H]2[C@@H]3C(=O)N(C(C)(C)C)C(=O)[C@@H]3[C@]3(C)C(=O)N(c4cccc(Br)c4)C(=O)N23)cc1 | 4% | 20% | 0 | ? | ? | ?
SMILES | MCF10A rerep | SW480 rerep | IL-1B inflam inh | BCR signal inh | DT40 TDP1 no CPT | DT40 TDP1 CPT
C/C=C1\COC(C(=O)NCCCN2CCCC2=O)(C(F)(F)F)C=C1C=C(C)C (configuration not stated) | -18% | 1%[9.22 µM] | -8 | / | 18µM* | 21µM*
Oc1ccccc1N1CCN(Cc2ncc(-c3ccccc3)o2)CC1 | -2% | -3% | -53* | ? | -10% | 6%
CCOc1ccc2oc(=O)cc(CN3CCN(Cc4ccccc4)CC3)c2c1 | 31% | 3% | 1 | -1% | 23µM* | ?
COc1ccc(Nc2ncc(C(=O)O)c3ccccc23)cc1 | -6% | -4% | 25 | -4% | -4% | -7%
CNc1nc(Nc2ccc(C)c(Cl)c2)c2cnn(C)c2n1 | ? | -24% | -26 | 0% | 15µM* | 23µM*
CCc1ccc(NC(=S)NC2CCN(Cc3ccccc3)CC2)cc1 | 9% | / | 0 | -2% | 12µM* | 7.3µM*
Cc1ccc(S(=O)(=O)C(NC(=O)c2ccccc2)=C(Cl)Cl)cc1 | 6.5µM* | ? | -117* | / | 13µM* | 23µM*
CCn1c(SCC(=O)Nc2cccc(S(=O)(=O)N(C)c3ccccc3)c2)nnc1C1CC1 | 12% | 3% | 4 | 0% | ? | ?
Cc1ccc(OCc2ccc(C(=O)Nc3c(C)nn(Cc4c(F)c(F)c(F)c(F)c4F)c3C)o2)c([N+](=O)[O-])c1 | 18% | 1% | ? | -1% | 18µM* | 13µM*
N=c1n(CCO)c2ccccc2n1Cc1ccc(Cl)cc1 | 0% | 0% | -52* | ? | 16µM* | 26µM*
O=C(NCCC1CCCCN1S(=O)(=O)c1cccs1)C(=O)Nc1ccccc1 (configuration not stated) | ? | 3% | ? | ? | 23µM* | 16µM*
Cn1nc(-c2ccccc2)cc1NC(=O)[C@@H]1O[C@H](CO)[C@H](O)[C@H](O)[C@H]1O | / | / | 23 | / | -9% | -24%
CCN(CC)S(=O)(=O)c1cccc(C(=O)NCC(c2ccccc2)N(C)C)c1 (configuration not stated) | ? | -3% | -21 | 5% | -6% | 5%
CCN(CC)c1ccc(/C=N\NC(=O)c2cccc3cc[nH]c23)cc1 | 15µM* | 23µM* | 15 | ? | 2.9µM* | 5.2µM*
